In paper PMC4336329 (PLoS ONE, 2015):
The campaign covered roughly 310,000 compounds. About 14,000 (4.5%) showed an effect of 50% or more. Effects have a minus sign here. The entries come from a sample that favours strong results as a whole.

Target: human ether-à-go-go-related gene (hERG) potassium channel (human, UniProt Q12809)
Test: primary screen, population patch clamp on CHO cells stably expressing hERG; higher = less effect of the substance
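Also: peak tail current of the secondary pulse compared with the same well before compound.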

human ether-à-go-go-related gene (hERG) potassium channel, sequence (Q12809 whole entry, looked up): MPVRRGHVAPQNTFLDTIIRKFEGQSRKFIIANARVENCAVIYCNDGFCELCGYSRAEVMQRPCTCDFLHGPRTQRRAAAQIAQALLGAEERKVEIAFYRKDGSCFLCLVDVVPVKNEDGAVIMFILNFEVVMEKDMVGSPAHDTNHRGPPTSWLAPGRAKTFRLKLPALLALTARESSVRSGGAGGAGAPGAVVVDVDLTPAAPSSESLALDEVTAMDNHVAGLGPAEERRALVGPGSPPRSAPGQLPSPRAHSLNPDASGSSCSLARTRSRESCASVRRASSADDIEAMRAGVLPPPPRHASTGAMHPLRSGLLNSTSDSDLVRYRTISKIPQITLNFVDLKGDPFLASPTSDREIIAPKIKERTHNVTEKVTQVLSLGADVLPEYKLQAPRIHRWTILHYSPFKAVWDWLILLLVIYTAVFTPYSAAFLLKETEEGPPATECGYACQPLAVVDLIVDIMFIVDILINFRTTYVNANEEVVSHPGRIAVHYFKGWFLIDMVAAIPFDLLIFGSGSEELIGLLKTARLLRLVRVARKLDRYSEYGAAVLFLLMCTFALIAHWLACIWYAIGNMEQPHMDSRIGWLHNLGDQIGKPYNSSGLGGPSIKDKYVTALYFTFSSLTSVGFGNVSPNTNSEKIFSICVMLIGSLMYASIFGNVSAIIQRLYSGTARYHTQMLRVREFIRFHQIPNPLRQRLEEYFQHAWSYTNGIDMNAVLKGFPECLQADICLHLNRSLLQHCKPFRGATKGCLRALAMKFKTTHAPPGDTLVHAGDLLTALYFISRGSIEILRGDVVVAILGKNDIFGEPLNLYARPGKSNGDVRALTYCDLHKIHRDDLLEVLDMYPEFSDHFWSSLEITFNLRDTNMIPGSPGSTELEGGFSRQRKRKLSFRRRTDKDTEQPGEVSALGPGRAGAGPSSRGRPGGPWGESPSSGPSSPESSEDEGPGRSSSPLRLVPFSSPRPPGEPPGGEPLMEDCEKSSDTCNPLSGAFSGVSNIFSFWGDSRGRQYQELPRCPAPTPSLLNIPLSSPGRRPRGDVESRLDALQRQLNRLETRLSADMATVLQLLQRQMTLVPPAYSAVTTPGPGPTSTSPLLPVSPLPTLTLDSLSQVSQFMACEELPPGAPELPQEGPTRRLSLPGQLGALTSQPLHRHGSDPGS

| Structure (SMILES) | hERG current change (%, negative = inhibition) at 10uM [%] |
| --- | --- |
| COc1cc(-c2ccc(NC(=O)NC3CC3)c(OC)c2)ccc1NC(=O)NC1CC1 | 27.9 |
| O=C(NCCCN1CCOCC1)c1ccc(Sc2ccc(F)cc2)c([N+](=O)[O-])c1 | -33.3 |
| O=C(O)Cn1nnc2ccccc21 | -3.4 |
| Cc1ccc(Cn2nnnc2CN2CCC(c3nc4ccc(Cl)cc4[nH]3)CC2)cc1 | 5.01 |
| Cc1cccc2sc(N(CCCN(C)C)C(=O)c3cc4ccccc4oc3=O)nc12.Cl | -54.6 |
| Cc1ccc(-n2cc(CNCCc3ncc(C)[nH]3)c(-c3ccc(F)cc3)n2)cc1 | -47.4 |
| O=C(Nc1nnc(C2CC2)o1)c1ccc(S(=O)(=O)N2CCCc3ccccc32)cc1 | -19.3 |
| COc1cccc(CN(C)C(=O)c2ccccc2Sc2ccccc2C#N)c1 | -13.4 |
| O=C(c1cccs1)N1CCN(c2ncc(C(F)(F)F)cc2Cl)CC1 | -65 |
| COc1cc(C(=O)N2CCN(CC(O)COc3ccccc3)CC2)cc(OC)c1OC (stereo not shown) | 4.32 |
| COc1ccc(S(=O)(=O)N2CCCCCC2)cc1NC(=O)c1ccccc1F | 3.54 |
| NC(=O)C1CCN(C(=O)COc2ccc3ccccc3c2)CC1 | 18.2 |
| CCOCCCNC(=O)C1CCN(S(=O)(=O)c2ccc3nc4c(c(C(=O)O)c3c2)CCCCC4)CC1 | 49.4 |
| CC1=C[C@H]2OC(=O)[C@@H](C)[C@H]2C[C@@H]2[C@H]1C[C@@H](O)[C@@]2(C)O | 6.22 |
| CCC(NC(=O)c1ccccc1NC(=O)c1ccco1)C(=O)NC1CCCCC1 (stereo not shown) | -22.5 |
| COc1cccc(N(C(=O)Cn2nnc(-c3cccs3)n2)C(C(=O)NC2CCCCC2)c2ccncc2)c1 (stereo not shown) | 8 |
| Cc1ccc(S(=O)(=O)N2CCN(Cc3ccccc3)CC2)cc1 | -9.58 |
| COc1cc(CN2CCC(CO)(CCOc3ccccc3)CC2)cc(OC)c1 | -67.3 |
| Cc1[nH]c(C)c(S(=O)(=O)Nc2ccccc2Cl)c1C(=O)N1CCCC1 | 15.7 |
| COc1cccc(Nc2cc(C)nc3ccccc23)c1 | -73.1 |

| Structure (SMILES) | hERG current change (%, negative = inhibition) at 10uM [%] |
| --- | --- |
| COc1ccc(NC(=O)CN2CCC(n3c(C)nc4cc(F)ccc43)CC2)c(OC)c1 | -4.64 |
| CN(C)CCCNC(=O)c1cc2sc3ccccc3c2s1.Cl | -64.7 |
| O=c1ccc(Cl)cn1Cc1ccccc1F | 5.34 |
| COC(=O)C1=C(C)C(c2ccc(OC)cc2OC)NC(=O)N1 (stereo not shown) | 13.1 |
| O=C(CN1CCN(S(=O)(=O)c2ccccc2)CC1)Nc1cccc(C(F)(F)F)c1 | -56.2 |
| CC(C)c1nc(SCC(=O)NCc2ccccc2)n[nH]1 | 2.8 |
| CCOc1ccc(NC(=O)CN2CCN(Cc3c(F)cccc3F)CC2)cc1 | -75.3 |
| CC(=O)N1CCN(c2ccc(N=Cc3c(O)n(-c4ccc(Cl)cc4)c(=O)[nH]c3=O)cc2)CC1 | 1.55 |
| Cc1ccc(-n2nc3c(=O)n(C(C)C(=O)NCc4ccccc4Cl)nc(C)c3c2C)cc1 (stereo not shown) | -35.5 |
| COc1ccc(OCCCC(=O)Nc2ccc(N3CCCCC3)cc2)cc1.Cl | -1.87 |
| Cc1ccc(-n2nnnc2SCc2ccc(C(=O)O)cc2)cc1C | -70.7 |
| Cc1cc(C)nc(N(C#N)CN2C(=O)c3ccccc3S2(=O)=O)n1 | 0.542 |
| COc1ccccc1CN1CCN(C(=O)COc2ccccc2)CC1 | -8.47 |
| Cc1cc(Cl)ccc1OCCCC(=O)NCCCn1ccnc1 | -68.1 |
| CCN(CC)CCCn1c2c(c(SCC(=O)N3CCc4ccccc43)nc1=O)CCC2 | -78.6 |
| COc1ccc(/C=C/C(=O)N(Cc2ccccc2)c2ccccn2)cc1OC | -76.6 |
| CCc1ccc(OCC(=O)N(CC)CC)cc1 | -55 |
| CCCS(=O)(=O)N1CCCC(C(=O)NCCCN(C)c2ccccc2)C1 (stereo not shown) | 5.82 |
| O=C(COC(=O)c1ccc(Cl)c(S(=O)(=O)NCc2ccccc2)c1)NCC1CCCO1 (stereo not shown) | -53 |
| O=C(CCNC(=O)Cn1ccc2ccccc2c1=O)NCCCN1CCN(c2ccccc2F)CC1 | 10.1 |

| Structure (SMILES) | hERG current change (%, negative = inhibition) at 10uM [%] |
| --- | --- |
| O=c1[nH]c2ccccc2cc1CN(c1ccccc1)S(=O)(=O)c1ccccc1 | 0.56 |
| Cc1ccc(S(=O)(=O)N2CCN(S(=O)(=O)N3CCCCCC3)CC2)cc1 | 20.4 |
| CCN1CCN(C(=O)CCNC(=O)Cn2ccc3ccccc3c2=O)CC1 | 13.9 |
| O=C(CNC(=O)c1ccccc1Cl)OC1CCOC1=O (stereo not shown) | 13.5 |
| CN(Cc1ccccc1)C(=O)CNC(=O)Cn1cnc2ccccc2c1=O | -7.88 |
| O=C(Cc1ccccc1F)NC1CCSc2ccccc21 (stereo not shown) | -13 |
| Cc1ccc(-c2noc(CSc3ccccc3)n2)cc1 | 10.2 |
| Cc1ccc2cc(CN(CCN(C)C)C(=O)Nc3ccc(Cl)cc3)c(=O)[nH]c2c1 | -70.5 |
| COC(=O)/C(=C1/Oc2ccc(C)cc2S1)C(F)(F)F | 32.8 |
| O=C(NC1CCCCCC1)c1ccc2c(=O)n3c(nc2c1)CCCCC3 | -51 |
| O=C(c1cc(COc2ccc(F)cc2Cl)on1)N1CCN(c2cnccn2)CC1 | -46.9 |
| Cl.NC(=NCCc1ccccc1)c1cccc([N+](=O)[O-])c1 | -57.7 |
| Cc1ccccc1NC(=O)N1CCN(C/C=C/c2ccccc2)CC1 | -22.7 |
| O=C(/C=C/c1ccccc1)N/C(=C/c1ccccc1)C(=O)NCCCO | -7.96 |
| Cc1ccccc1C(=O)NNc1ccc([N+](=O)[O-])cc1 | -17.3 |
| O=C(Nc1ccc(Cl)c(Cl)c1)Nc1cc(S(=O)(=O)N2CCOCC2)ccc1N1CCCC1 | -16.6 |
| O=C(NNC(=O)c1ccccn1)c1cccc([N+](=O)[O-])c1 | 8.7 |
| O=C(NCCCN1CCOCC1)c1cccc(S(=O)(=O)N2CCc3ccccc3C2)c1 | -17 |
